The text below walks through data of PubChem BioAssay.

Structures are written as SMILES.

Assay [1] deals with Human papillomavirus type 1a protein E7 (residues 44-93). Briefly: HPV1a E7 fragment binders on microarrays, primary screen, biochemical, small-molecule microarray, residues 44-93, 635 nm fluorescence (AID 1108).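 Also: E7 fragment applied at 1 µg/mL in TBST for 1 h at 4 C; score combines spot fluorescence with its signal to noise ratio.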 The note with it: small-molecule microarray binding, fluorescence 635 nm; higher = more signal.
Assay [2] in a line: modulators of HCV replicon luciferase signal, primary screen, HCV replication inhibitor project, Huh7 cells, luciferase reporter (AID 1109).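 Also: huh7 hepatoma cells harbouring a luciferase neomycin HCV replicon reporter; luciferase luminescence as measure of HCV replicon replication; test concentration not given here.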 The conditions noted are these: 48 h, higher = more signal.
The target of assay [3] is Left-right determination factor 2 (Homo sapiens) (UniProt O00292). Briefly: LEFTY2 binders on small-molecule microarrays, primary screen, biochemical, small-molecule microarray, 635 nm fluorescence scan (AID 1110). The conditions noted are these: LEFTY2 binding, higher = more signal.
Left-right determination factor 2 (Homo sapiens), sequence (O00292 whole entry, looked up): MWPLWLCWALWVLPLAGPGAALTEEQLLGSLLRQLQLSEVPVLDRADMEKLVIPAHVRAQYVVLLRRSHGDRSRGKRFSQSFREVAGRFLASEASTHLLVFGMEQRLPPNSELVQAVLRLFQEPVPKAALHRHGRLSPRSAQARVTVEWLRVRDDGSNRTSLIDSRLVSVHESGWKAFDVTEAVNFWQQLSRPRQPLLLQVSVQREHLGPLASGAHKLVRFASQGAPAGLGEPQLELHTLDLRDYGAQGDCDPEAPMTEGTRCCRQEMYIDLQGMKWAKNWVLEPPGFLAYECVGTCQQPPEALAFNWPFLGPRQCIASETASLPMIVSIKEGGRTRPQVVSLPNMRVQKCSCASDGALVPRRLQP
For assay [4], the target named is Calmodulin-1 (Homo sapiens) (UniProt P0DP23). Briefly: CALM1 binders on microarrays, EGTA buffer, profiling panel, biochemical, small-molecule microarray, Cy5-labelled CALM1 (AID 1111).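 Also: labelled calmodulin applied in Tris saline Tween buffer holding calcium plus EGTA and DTT.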 The conditions noted are these: Cy5-CALM1 binding fluorescence, higher = more signal.
The target is the same in assay [5]. Briefly: calcium-bound CALM1 binders on microarrays, profiling panel, artefact control for SMM control-protein annotation, biochemical, small-molecule microarray, Cy5-labelled CALM1, plus calcium (AID 1112).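 Also: score merges spot fluorescence with signal to noise from triplicate slides.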 The conditions noted are these: Cy5-CALM1 binding fluorescence, higher = more signal.
A short description of assay [6]: small-molecule microarray binders of probe aWnt5a, primary screen, biochemical, biotinylated probe, 635/667 nm fluorescence (AID 1113).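 Also: score merges 667 nm fluorescence intensity with signal-to-noise per printed feature.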 The conditions noted are these: higher = more signal.
Assay [7] in a line: small-molecule microarray binders of probe aShh, primary screen, biochemical, biotinylated probe, 635/667 nm fluorescence (AID 1114).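 Also: probe is biotin-labelled aShh protein from a stem cell growth factor screen; measures binding of labelled protein to compounds printed on the slide; score merges feature fluorescence at 667 nm with signal-to-noise.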 The conditions noted are these: higher = more signal.
Assay [8] in a line: small-molecule microarray binders of probe aNog, primary screen, biochemical, biotinylated probe, 635/667 nm fluorescence (AID 1115).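 Also: probe is biotinylated aNog protein used at 0.15 µg/mL for 1 h at 4 C; z-score combines 667 nm fluorescence of each spot with its signal to noise.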 The conditions noted are these: higher = more signal.
The target in assay [9] is Torsin-1A-interacting protein 1 (Homo sapiens) (UniProt Q5JTV8). Nature of the assay: LAP1 binders from COS7 cell lysate, primary screen, small-molecule microarray, 635/667 nm fluorescence (AID 1116). The conditions noted are these: COS7-hLAP1 lysate binding, 635 nm fluorescence, higher = more signal.
Torsin-1A-interacting protein 1 (Homo sapiens), sequence (Q5JTV8 whole entry, looked up): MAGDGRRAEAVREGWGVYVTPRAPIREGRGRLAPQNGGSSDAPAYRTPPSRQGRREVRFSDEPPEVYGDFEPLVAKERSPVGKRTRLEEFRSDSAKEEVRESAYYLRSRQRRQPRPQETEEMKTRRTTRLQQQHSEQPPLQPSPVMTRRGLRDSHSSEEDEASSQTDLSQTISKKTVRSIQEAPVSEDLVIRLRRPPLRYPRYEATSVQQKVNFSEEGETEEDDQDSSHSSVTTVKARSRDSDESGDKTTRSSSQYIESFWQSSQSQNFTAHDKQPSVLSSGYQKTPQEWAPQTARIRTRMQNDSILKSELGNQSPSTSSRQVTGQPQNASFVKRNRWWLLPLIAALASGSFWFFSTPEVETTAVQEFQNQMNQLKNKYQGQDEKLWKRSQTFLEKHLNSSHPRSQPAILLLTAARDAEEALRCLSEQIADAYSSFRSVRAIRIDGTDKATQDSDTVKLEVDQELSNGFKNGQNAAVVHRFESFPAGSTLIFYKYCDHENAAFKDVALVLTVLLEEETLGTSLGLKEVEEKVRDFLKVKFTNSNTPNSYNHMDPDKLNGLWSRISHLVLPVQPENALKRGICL
In assay [10] the target is Alpha-bungarotoxin (Bungarus multicinctus) (UniProt P60615). Briefly: alpha-bungarotoxin binders on microarray, profiling panel, artefact control for SMM control protein annotation, biochemical, small-molecule microarray, Alexa647 label, 635/667 nm fluorescence (AID 1117). The note with it: alpha-BTX-A647 binding fluorescence, higher = more signal.
Alpha-bungarotoxin (Bungarus multicinctus), sequence (P60615 whole entry, looked up): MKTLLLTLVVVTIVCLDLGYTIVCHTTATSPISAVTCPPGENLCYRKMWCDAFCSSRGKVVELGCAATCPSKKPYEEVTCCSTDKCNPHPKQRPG

Consider `CCOC(=O)[C@H](CC(C)C)NC(=O)CCC1CC(OC(=O)NCCc2ccc(F)cc2)CC2(CCCC(COC(=O)NCC3CCCCC3)O2)O1` (stereo not given in full), for which the composite z-score in assay [1] was 0.723; in assay [3] it was 0.351; in assay [4], 0.255; in [5], -0.622; in [6] it was -0.19; in [7] it was -0.0362. In addition, the composite z-score in assay [8] was -0.45; in assay [9], 0.627; in assay [10], 0.596. The compound further registered a z-score in [2] of -1.11.
Consider `CCOC(=O)[C@H](CC(C)C)NC(=O)CCC1CC(OC(=O)NCc2ccc3c(c2)OCO3)CC2(CCCC(COC(=O)NCc3cccc(C(F)(F)F)c3)O2)O1` (stereo not given in full), for which the composite z-score in [1] was 0.323; in assay [3], 0.227; in [4], 0.0753; in [5], -0.259; in assay [6] it was -0.148; in assay [7], -0.138. For the same compound, the composite z-score in assay [8] is -0.316; in [9], -0.0298; in [10] it was 0.111. The same compound displayed a z-score in [2] of -1.44.
In the case of `C#CCCCON=C1C[C@@H](O)[C@@H](O)[C@@H]2[C@@H]3C(=O)N(CC)C(=O)[C@@H]3CC[C@@H]12`, the composite z-score in assay [1] is 0.431; in assay [3] it was 0.507; in assay [4], -0.4; in assay [5] it was -0.749; in assay [6], -0.164; in [7], -0.197. Moreover, the composite z-score in [8] is -0.133; in [9], 0.586; in assay [10] it was 1.27. The same compound registered a z-score in assay [2] of -0.113.
In the case of `COC(=O)C1=C(C)N(Cc2ccccc2)[C@]23O[C@](C(=O)OC)(C(=O)N2[C@@H]1c1ccccc1)C(C(=O)OC)=C3C(=O)OC`, the composite z-score in [1] is 1.3; in assay [3] it was 0.88; in [4] it was -0.328; in assay [5] it was -1.19; in assay [6], -0.0346; in assay [7] it was -0.138. Moreover, the composite z-score in assay [8] is 0.229; in assay [9], 0.569; in assay [10] it was -0.129. The compound further returned a z-score in assay [2] of -2.76.
Regarding `CO[C@H]1COC(=O)CC=C[C@H](C)[C@@H](OC)COC(=O)[C@@H](C)NC(=O)CC=C[C@@H]1C`, the composite z-score in assay [1] was -2.13; in assay [3], 0.962; in assay [4] it was -0.857; in assay [5], -1.55; in assay [6] it was -0.119; in assay [7], -0.367. Besides, the composite z-score in assay [8] is -0.274; in assay [9], 0.12; in assay [10], -0.352. The z-score in assay [2] is -1.42.
As to `CCN1C(=O)[C@H]2[C@H]3[C@H](O)[C@H](O)CC(=NOC[C@H]4O[C@H](c5ccccc5)C=C[C@@H]4Oc4ccc(OC)cc4)[C@@H]3CC[C@H]2C1=O`, the composite z-score in assay [1] was 0.783; in [3] it was 0.621; in assay [4], 0.406; in assay [5], -0.332; in [6], -0.0045; in assay [7], 0.318. The composite z-score in assay [8] turned out to be 0.364; in assay [9] it was 0.447; in assay [10], 1.05. The compound also gave a z-score in assay [2] of -1.65.
For `COC(=O)[C@H](C)NC(=O)CCC1CC(OC(=O)NCc2cccc3ccccc23)CC2(CCCC(COC(=O)NCC(c3ccccc3)c3ccccc3)O2)O1` (stereo not given in full), the composite z-score in [1] is 1.32; in [3], 0.889; in assay [4] it was -0.0132; in [5], -0.265; in [6] it was -0.0185; in [7], -0.273. Further, the composite z-score in [8] is -0.0157; in [9], 0.345; in assay [10], 0.0226. The z-score in assay [2] is -0.977.
Take `CC(C)(C)N1C(=O)[C@H]2[C@H]3[C@H](O)[C@H](O)CC(=O)[C@H]3CC[C@H]2C1=O`: the composite z-score in assay [1] was 0.487; in [3], 0.473; in assay [4], 0.133; in [5] it was -0.816; in [6], 0.0267; in assay [7] it was -0.186. Further, the composite z-score in assay [8] was -0.0996; in assay [9], 0.274; in assay [10] it was 0.642. In assay [2], this compound showed a z-score of -0.041.
As to `CCOC(=O)[C@H](CC(C)C)NC(=O)CCC1CC(OC(=O)NCCc2ccc(F)cc2)CC2(CCCC(COC(=O)NCC(c3ccccc3)c3ccccc3)O2)O1` (stereo not given in full), the composite z-score in [1] is 0.776; in assay [3] it was 0.319; in assay [4] it was 0.479; in assay [5], -0.476; in [6], -0.152; in assay [7] it was -0.214. Further, the figures for the composite z-score in assay [8], in assay [9] and in assay [10] were -0.501, 0.145 and 0.71, respectively. Besides, the z-score in assay [2] was 0.612.
`CCN1C(=O)[C@@H]2[C@H]3C(=CC[C@@H]2C1=O)C1(OCCCO1)[C@H]1O[C@H]1[C@H]3O`: the composite z-score in assay [1] is 1.38; in assay [3] it was 0.352; in assay [4], 0.669; in assay [5], -0.536; in [6] it was 0.0293; in assay [7], -0.304. The composite z-score was determined as 0.194 in assay [8], 1.27 in assay [9] and 0.857 in assay [10]. In [2], the z-score was -4.67.
`O=C1[C@H]2[C@H]3[C@H](O)[C@H](O)CC(=NOC[C@@H](O)COCc4ccco4)[C@@H]3CC[C@H]2C(=O)N1C[C@@H]1CCCO1`: the composite z-score in assay [1] was 0.0714; in assay [3] it was 1.11; in assay [4], -1.05; in [5] it was -1.73; in assay [6], -0.117; in assay [7] it was -0.0553. Besides, the results for the composite z-score in assay [8], in assay [9] and in assay [10] were -0.218, 0.3 and -0.075, respectively. The compound further had a z-score in assay [2] of 0.557.
With `Cn1c(=O)n2n(c1=O)[C@H]1[C@H](O)[C@@H]3O[C@@H]3C(=O)[C@H]1CC2`, the composite z-score in [1] is 0.625; in [3], 0.486; in assay [4] it was -0.144; in assay [5], -0.502; in assay [6], -0.104; in assay [7], -0.0146. For the same compound, the composite z-score in assay [8] was -0.234; in assay [9], 0.663; in assay [10], -0.541. The z-score in [2] was found to be 0.101.
`O=c1n(Cc2cc3c(cc2Cl)OCO3)c(=O)n2n1CC[C@@H]1C(=NOC[C@@H](O)COCc3ccco3)[C@H]3O[C@H]3[C@@H](O)[C@@H]12`: the composite z-score was 0.77 in assay [1]; 0.436 in assay [3]; -0.25 in assay [4]; -0.535 in [5]; -0.0556 in assay [6]; -0.0709 in assay [7]. Moreover, the composite z-score is -0.0544 in assay [8], 0.469 in [9] and 0.423 in [10]. Further, the z-score in [2] is -0.76.
For the compound `C#CCCCON=C1C[C@@H](O)[C@@H](O)[C@@H]2[C@@H]3C(=O)N(Cc4ccccc4)C(=O)[C@@H]3CC[C@@H]12`, the composite z-score was 0.0417 in [1]; 0.26 in assay [3]; -0.274 in [4]; -0.0051 in assay [5]; -0.0236 in [6]; -0.253 in assay [7]. Besides, the composite z-score was -0.133 in [8], -0.194 in assay [9] and -0.221 in assay [10]. This compound registered a z-score in assay [2] of 0.858.
For the compound `CCN1C(=O)[C@H]2[C@H]3[C@H](O)[C@H](O)CC(=NO[C@@H](C)c4cn([C@H](CO)Cc5ccccc5)nn4)[C@@H]3CC[C@H]2C1=O`, the composite z-score in [1] was 0.696; in [3], 0.636; in [4], 0.711; in assay [5], -0.209; in assay [6] it was -0.0403; in [7], -0.206. The results for the composite z-score in [8], in [9] and in assay [10] were 0.111, -0.117 and 0.889, respectively. In assay [2], this compound yielded a z-score of -0.262.
On to `CC(C)CON=C1[C@H]2CCn3c(=O)n(Cc4cc5c(cc4Cl)OCO5)c(=O)n3[C@H]2[C@H](O)[C@@H]2O[C@H]12`, for which the composite z-score in [1] was 0.271; in assay [3] it was 0.389; in assay [4], -0.0844; in assay [5] it was -0.635; in assay [6], -0.0758; in [7] it was 0.0815. In addition, the results for the composite z-score in assay [8], in assay [9] and in [10] were -0.329, 0.38 and 0.351, respectively. Also, in assay [2], the z-score turned out to be 0.0671.
As for `Cc1ccc(S(=O)(=O)N[C@H]2COC(=O)CC=C[C@@H](C)COC(=O)CC=C[C@@H]2C)cc1`, the composite z-score in [1] is -0.572; in assay [3], 0.449; in assay [4], -0.606; in assay [5], -1.24; in [6], -0.12; in assay [7] it was -0.153. Moreover, the values for the composite z-score in assay [8], in assay [9] and in assay [10] were -0.222, 0.163 and -0.361, respectively. In [2], this compound returned a z-score of 0.391.
